Screening data (PubChem)
KCNQ2 pot = enhances the rat KCNQ2 potassium channel. CHO-K1 KCNQ2, FluxOR thallium flux fluorescence; hits give high values. hit rate 0.54% among 310,000. B-score at 10 µM. O88943;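 active = fluorescence ratio B-score at least 3 SD of library B-scores, with initial fluorescence B-score within 3 of them, cut at about 5.3 in these data; same plate scores as AID 2156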;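 note: B-score of peak minus minimum over baseline fluorescence ratio after K+ and Tl+ stimulus; positive B-score means potentiation of KCNQ2 with more thallium influx and brighter signal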
KCNQ2 inh = blocks the rat KCNQ2 potassium channel; B-score at 10 µM; O88943; hit rate 1.1% among 310,000; CHO-K1 KCNQ2, FluxOR thallium flux, 20 min; hits give low values;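 active = fluorescence ratio B-score at most minus 3 library SDs, with starting brightness B-score within 2 library SDs, cut at about -5.5 in these data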
Kir21 conf inh = confirmation of mouse Kir2.1 potassium channel inhibitors. shares compounds with KCNQ2 pot. Kir2.1-expressing cells, FluxOR thallium flux fluorescence; hits give low values. Tl flux remaining, % of negative control (hits give low values), % at 10 µM. hit rate 41% among 2,300. AID 2032;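 active = Primary-screen hit whose thallium flux fell at least 3 control SD below untreated wells in both duplicates, with normal baseline fluorescence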;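 note: 0% = blank wells without stimulus and 100% = stimulated no-compound controls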
Target sequence (P35561 whole entry, looked up): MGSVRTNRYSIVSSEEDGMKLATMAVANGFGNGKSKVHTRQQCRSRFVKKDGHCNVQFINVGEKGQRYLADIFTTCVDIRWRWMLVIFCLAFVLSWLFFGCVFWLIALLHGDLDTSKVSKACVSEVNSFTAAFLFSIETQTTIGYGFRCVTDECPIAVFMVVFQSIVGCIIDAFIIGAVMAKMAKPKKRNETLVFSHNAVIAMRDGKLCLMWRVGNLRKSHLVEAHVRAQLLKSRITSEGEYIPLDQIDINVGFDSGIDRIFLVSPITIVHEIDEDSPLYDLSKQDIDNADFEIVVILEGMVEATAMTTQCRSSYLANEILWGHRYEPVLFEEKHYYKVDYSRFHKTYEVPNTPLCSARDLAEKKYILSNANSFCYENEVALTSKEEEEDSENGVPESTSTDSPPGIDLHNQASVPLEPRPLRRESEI
HEK293 Tl flux = parental HEK293 activity in Kir2.1 inhibitor counter-screen | shares compounds with KCNQ2 pot | parental HEK293 cells, FluxOR thallium flux fluorescence; 0% = unstimulated blank wells | FluxOR signal as % of negative control (100 = no effect), % at 10 µM | hit rate 19% among 2,300 | AID 2105;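 active = dye signal at least 3 control SD above or below untreated wells in both duplicates, raw fluorescence within 3, either direction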;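 note: percent is based on the flux ratio of peak minus minimum fluorescence over baseline F0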
CHO-K1 Tl ctr = counter-screen for KCNQ2 potentiators: effect in parental CHO-K1 cells; FluxOR thallium flux fluorescence; zero = vehicle mean+3SD, 100% = vehicle-minus-blank window; hit rate 43% among 1,200; shares compounds with KCNQ2 pot; activity increase over 3SD of controls, % at 10 µM; AID 2282;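 active = signal rise of at least 3 SD above the untreated control mean, in both duplicate wells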;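 note: counter screen of KCNQ2 potentiator hits so any rise reflects channel-independent effects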
KCNQ1 sel pot = selectivity of KCNQ2 potentiators: effect on human KCNQ1; shares compounds with KCNQ2 pot; CHO KCNQ1 stable, FluxOR thallium flux fluorescence; beyond 3SD, as % of vehicle-control signal; activation over 3SD threshold, % at 10 µM; hit rate 28% among 1,200;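 active = fluorescence ratio rise of at least 3 SD of vehicle wells above their mean, in both replicate wells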;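 note: 0% = vehicle mean plus 3 SD and 100% = vehicle minus unstimulated blank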
KCNQ2 pot confirm = rat KCNQ2 channel potentiator confirmation; CHO-KCNQ2 cells, FluxOR thallium flux fluorescence; shares compounds with KCNQ2 pot; potentiation, less the hit threshold, % at 10 µM; hit rate 68% among 1,200;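 active = fluorescence ratio rising 3 SD or more over the vehicle control mean in both replicates, plus primary screen hit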;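 note: peak minus minimum thallium fluorescence divided by baseline after K/Tl stimulus; 0% = vehicle mean plus 3 SD and 100% = vehicle minus unstimulated blank difference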
Kir21 spec = tests whether KCNQ2 potentiators also affect mouse Kir2.1; shares compounds with KCNQ2 pot; HEK293 Kir2.1, FluxOR thallium flux fluorescence; activity over 3SD threshold, % at 10 µM; hit rate 2% among 1,200;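 active = fluorescence ratio rise of at least 3 SD above the vehicle-control mean, seen in both replicates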;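 note: 0% = vehicle mean plus 3 SD and 100% = vehicle minus no-stimulus blank window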
KCNQ2 W236L pot = potentiates the retigabine-insensitive rat KCNQ2 W236L mutant channel; shares compounds with KCNQ2 pot; CHO KCNQ2-W236L, automated patch clamp current; current increase over 3SD of negative controls (%), hits give high values, % at 25 µM; hit rate 10% among 940;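 active = current increase at least 3 SD of the untreated controls above them in both duplicate recordings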
* hit, by the source's call; i = inactive; . = not tested or not shown. This is a sample that favours compounds with a hit; in the whole collection about 1.6% have one here.

SMILES | KCNQ2 pot | KCNQ2 inh | Kir21 conf inh | HEK293 Tl flux | others
Cc1cc(C)c(S(=O)(=O)NCc2ccc3c(c2)OCO3)c(C)c1 | . | i | . | .
Cc1noc(C)c1COc1cccc(C(=O)NCCc2c[nH]c3ccccc23)c1 | 0.11 | i | . | .
Cc1onc(-c2c(Cl)cccc2Cl)c1C(=O)NN1CCCCCC1 | . | i | . | .
O=C(Nc1ncc([N+](=O)[O-])s1)c1ccccc1Br | . | i | . | .
Fc1ccc(CNCCC(Cc2ccccc2)c2ccco2)cc1 (stereo not drawn) | . | i | 17.5%* | 70.5%*
CCOC(=O)C1=NN(c2ccccc2)C2=NC(C)=C(C(=O)OC)C(c3cccs3)N12 (stereo not drawn) | . | i | . | .
Cc1ccc(OCC(=O)Nc2ccc(N3CCN(C(=O)c4ccco4)CC3)cc2)cc1 | 0.56 | i | . | .
CC1CCCN(C(=O)c2ccc([N+](=O)[O-])o2)C1 (stereo not drawn) | . | i | . | .
O=C(NNC1=C(C(=O)C(F)(F)F)CCC1)c1cccnc1 | 19.9* | i | i | 64.0%* | CHO-K1 Tl ctr=-16.5;KCNQ1 sel pot=-19.2;KCNQ2 pot confirm=34.7*;Kir21 spec=-21.3
CC(/C=N/NC(=O)c1ccc(Cn2cc([N+](=O)[O-])cn2)o1)=C\c1ccccc1 | 0.68 | i | . | .
O=C(Nc1cccnc1)c1ccccc1Oc1ccccc1 | . | i | . | .
CC/C(=N\NC(=O)c1ccc2c(c1)OCO2)C12CC3CC(CC(C3)C1)C2 | . | i | . | .
Cc1cc(F)ccc1S(=O)(=O)Nc1ccccc1C(=O)Nc1ccccc1N1CCOCC1 | . | i | . | .
Cc1ccc(NC(=O)c2ccco2)c(NC(=O)C2CCCO2)c1 (stereo not drawn) | . | i | . | .
COc1ccc(N2CCN(c3ccc(S(=O)(=O)N(C(C)C)C(C)C)cn3)CC2)cc1 | 0.7 | i | . | .
[O-]/C(=C(\C(=S)Nc1ccc(SC(F)F)cc1)[n+]1cccc(CO)c1)c1ccc(Cl)s1 | . | i | . | .
CSc1scc2c1-c1nc(SCC(=O)C(C)(C)C)ncc1CC2 | 6.68* | i | i | i | CHO-K1 Tl ctr=-10.9;KCNQ1 sel pot=61.0*;KCNQ2 pot confirm=2.8*;Kir21 spec=-37.2;KCNQ2 W236L pot=i
Cc1sc2ncnc(SCC(=O)c3cccs3)c2c1C | 6.9* | i | i | i | CHO-K1 Tl ctr=-17.1;KCNQ1 sel pot=-5.2;KCNQ2 pot confirm=-8.8;Kir21 spec=-31.1;KCNQ2 W236L pot=i
CCCCNc1cc(C)nc(NCc2ccccc2)n1 | . | i | 15.0%* | i
CC(C)(C)c1nc(SCC(=O)c2ccccc2)c2ccccc2n1 | 18.9* | i | i | i | CHO-K1 Tl ctr=-2.5;KCNQ1 sel pot=52.3*;KCNQ2 pot confirm=26.5*;Kir21 spec=-29.7;KCNQ2 W236L pot=i
CSc1ccc(CN2CCC(CO)(CCOc3ccccc3)CC2)cc1 | 0.62 | i | 42.5%* | i
COc1ccccc1CN1CCC(CNS(=O)(=O)c2cc(-c3cc(C)no3)ccc2OC)CC1 | . | i | . | .
COc1ccc(CCNC(=O)C2CC(=O)N(C3CCCCC3)C2)cc1OC (stereo not drawn) | 1.37 | i | . | .
COC(=O)CSc1nc2c(c(-c3ccc(C)o3)c1C#N)CCCC2 | 22.1* | i | i | i | CHO-K1 Tl ctr=-21.0;KCNQ1 sel pot=-11.1;KCNQ2 pot confirm=40.9*;Kir21 spec=-37.0;KCNQ2 W236L pot=i
NC(=O)c1cc(N=Nc2c(N)[nH]n(-c3c(Cl)cc(Cl)cc3Cl)c2=O)ccc1Cl | 0.45 | i | . | .
SMILES | KCNQ2 pot | KCNQ2 inh | Kir21 conf inh | HEK293 Tl flux | others
COc1cc(/C=N/NC(=O)c2c(-c3ccccc3)noc2C)ccc1O | . | i | . | .
Cc1cc(Cl)ccc1OCC(=O)NCCOc1nc(N2CCCCC2)nc(N2CCOCC2)n1 | . | i | . | .
C=CCn1c(SCc2c(C)noc2C)nc2ccccc2c1=O | . | i | . | .
CC(C)(C)c1cc(Cl)ccc1OCCOCCN1CCCC1 | . | i | 39.0%* | i
O=C(CN1C(=O)NC2(CCCCC2)C1=O)N1CCN(S(=O)(=O)/C=C/c2ccccc2)CC1 | 1.01 | i | . | .
O=C(NCc1ccco1)c1ccccc1-c1ccc(C(F)(F)F)cc1 | 6.09* | i | i | i | CHO-K1 Tl ctr=-8.1;KCNQ1 sel pot=23.0*;KCNQ2 pot confirm=1.0*;Kir21 spec=-39.0;KCNQ2 W236L pot=i
OCC[C@@H]1C[C@@H](O)[C@H](O)[C@@]2(Cc3ccccc3CCO2)O1 | 0.3 | i | . | .
CCC1(C)Cc2c(sc3nc(SC)[nH]c(=S)c23)CO1 (stereo not drawn) | 15.5* | i | i | 456.5%* | CHO-K1 Tl ctr=-15.9;KCNQ1 sel pot=32.0*;KCNQ2 pot confirm=81.9*;Kir21 spec=0.1*;KCNQ2 W236L pot=i
CC(C)Cc1nc2n[nH]c(N)c2c2c1CCCC2 | 2.59 | i | . | .
COc1ccccc1NC(=O)c1ccc(NC(=O)CSc2ncn[nH]2)cc1 | 0.01 | i | . | .
CCOC(=O)Nc1ccc(C(=O)/C=C/c2ccccc2)cc1 | . | i | . | .
CN(Cc1cccnc1)Cc1c(C(=O)N2CCc3ccccc3C2)nc2ccc(Cl)cn12 | . | i | . | .
Brc1nnc2n1-c1ccccc1Sc1ccccc1-2 | 1.93 | i | 27.5%* | 65.5%*
Cc1ccccc1OCC(=O)Nc1ccccc1N1CCOCC1 | -6.5 | -6.5* | 50.0%* | i
CC(C)(C)NC(=O)C1Cc2ccccc2CN1 (stereo not drawn) | . | i | . | .
Cc1cc(Cl)c(S(=O)(=O)NC2CCCC2)cc1OCC(=O)NC1CCCCC1 | 0.41 | i | . | .
COc1ccc(C(=O)O/N=C2\C(=O)N(C)c3ccccc32)cc1 | . | i | . | .
COc1ccccc1C(CNC(=O)C(CCSC)NS(=O)(=O)c1ccccc1F)N1CCCC1 (stereo not drawn) | 0.28 | i | . | .
COc1cc(C(=O)OCC(=O)N2CCN(C(C)=O)CC2)ccc1OCC(C)C | . | i | . | .
Cc1c(Cl)c([N+](=O)[O-])nn1CCCC(=O)NC1CCCCC1 | 0.79 | i | . | .
COc1cc2c(cc1OC)CN(c1ccc3ccccc3n1)CC2 | . | i | 55.5%* | 132.0%*
C=CCc1ccc(OCCCNC2CCCC2)c(OC)c1 | . | i | . | .
CCOc1ccc(C(C(=O)NC(C)(C)C)N(CCOC)C(=O)CCC(=O)Nc2ccccn2)cc1 (stereo not drawn) | 2.33 | i | . | .
CCOC(=O)N1CCN(C(=O)c2ccc3c(c2)N(Cc2ccccc2)CCS3)CC1 | . | i | . | .
Cc1occc1C(=O)NC(C)c1ccc2c(c1)OCO2 (stereo not drawn) | . | i | . | .
SMILES | KCNQ2 pot | KCNQ2 inh | Kir21 conf inh | HEK293 Tl flux | others
O=S(=O)(/C(=C/c1ccc(C(F)(F)F)cc1)c1nc2ccccc2[nH]1)c1ccccc1 | -7.84 | -7.84* | i | i
CCC(C(=O)OCC(=O)Nc1cccc(OC)c1)c1ccccc1 (stereo not drawn) | . | i | . | .
CC(C)(C)c1ccc(OCCC(=O)Nc2ccc(N3CCOCC3)cc2N2CCOCC2)cc1 | 7.97* | i | . | . | CHO-K1 Tl ctr=-5.7;KCNQ1 sel pot=-37.1;KCNQ2 pot confirm=-16.0;Kir21 spec=-43.7
O=C(Nc1cccnc1)C(Cc1ccccc1)n1cccc1 (stereo not drawn) | 0.5 | i | . | .
O=C(CC1C(=O)NCCN1Cc1ccccc1C(F)(F)F)NC1CCCCCC1 (stereo not drawn) | . | i | . | .
Cc1cc(C)c(OCCN2CCOCC2)c(Cl)c1 | . | i | . | .
